Experimental findings from PubChem BioAssay AID1497 (Sanford-Burnham Center for Chemical Genomics, 2009) are described below.

Screen size: about 93,000 compounds; about 500 (0.54%) were called active.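 How the source made its calls: active means primary inhibition of 50% or more at 10 µM, then 40% or more on retest; inactive means the rest.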 The entries come from a sample that favours actives as a whole.

The target of the assay is Integrin beta-2 (Homo sapiens) + Integrin alpha-M (Homo sapiens) (UniProt P05107+P11215). The assay can be described thus: antagonists of integrin CD11b/CD18-fibrinogen binding – K562 cells, luminescence, primary screen (AID 1497). The settings on record: K562 CD11b/CD18 adhesion to fibrinogen, ATPlite luminescence; at 10 µM; hits give high values; Mn2+ added to activate the integrin. In general terms: Cellular ATP, detected with luciferase, serves as a proxy for viable cell number.
Chain of Integrin beta-2 (Homo sapiens) + Integrin alpha-M (Homo sapiens) (P05107 whole entry, looked up, other chains not shown): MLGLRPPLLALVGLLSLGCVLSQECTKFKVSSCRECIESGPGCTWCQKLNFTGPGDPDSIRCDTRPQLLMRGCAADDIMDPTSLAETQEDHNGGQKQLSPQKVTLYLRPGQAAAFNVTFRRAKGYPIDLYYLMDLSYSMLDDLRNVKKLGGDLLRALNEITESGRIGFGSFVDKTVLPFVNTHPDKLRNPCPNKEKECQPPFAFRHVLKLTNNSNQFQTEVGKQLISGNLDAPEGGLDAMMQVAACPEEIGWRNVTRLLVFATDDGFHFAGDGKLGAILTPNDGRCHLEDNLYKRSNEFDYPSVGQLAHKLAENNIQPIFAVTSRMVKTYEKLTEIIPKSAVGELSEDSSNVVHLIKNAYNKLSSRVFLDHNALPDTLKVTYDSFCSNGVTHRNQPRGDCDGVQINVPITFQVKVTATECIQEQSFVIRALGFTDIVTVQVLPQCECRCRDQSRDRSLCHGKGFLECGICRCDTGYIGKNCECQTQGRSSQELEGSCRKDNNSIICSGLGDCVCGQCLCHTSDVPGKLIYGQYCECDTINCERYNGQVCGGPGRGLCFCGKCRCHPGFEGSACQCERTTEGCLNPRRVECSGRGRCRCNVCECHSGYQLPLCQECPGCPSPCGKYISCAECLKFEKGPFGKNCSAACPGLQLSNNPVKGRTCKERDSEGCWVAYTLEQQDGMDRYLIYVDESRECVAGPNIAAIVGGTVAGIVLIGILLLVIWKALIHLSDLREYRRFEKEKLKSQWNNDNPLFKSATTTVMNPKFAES
On to `Cc1cc(N2CCN(Cc3ccc4c(c3)OCO4)CC2)n2ncnc2n1`, for which the inhibition was -10.2% (inactive).

Consider `COc1ccc(Cn2c(=O)sc3ccccc32)cc1OC`, for which the inhibition is 75.8% (active).

Regarding `CCn1c(SCC(=O)Nc2ccc(C)cc2)nc2nc3c(cc2c1=O)CCCC3`, the inhibition is 2.8% (inactive).

In the case of `COc1ccccc1OCCC(=O)OCC(=O)NCc1ccccc1`, the inhibition is 5% (inactive).

Take `Cc1ccc(C)c(NC(=O)C(OC(=O)c2ccc(C)s2)c2ccccc2)c1` (stereo unspecified): the inhibition is 16.7% (inactive).

For `COc1cccc(N(C(=O)C2COc3ccccc3O2)C(C(=O)NC2CCCCC2)c2ccc(O)cc2)c1` (stereo unspecified), the inhibition is -5% (inactive).

Regarding `CC(=O)Nc1ccc(S(=O)(=O)Nc2nc(-c3ccc(C(C)(C)C)cc3)cs2)cc1`, the inhibition is 0.9% (inactive).

Take `O=C(Nc1ccccc1)c1ccccc1NC(=O)C(F)(F)F`: the inhibition was 77.1% (active).

Turning to `CC1CCN(c2ccc(C(=O)NCc3ccc4c(c3)OCO4)cc2[N+](=O)[O-])CC1`, the inhibition was 6.9% (inactive).

Consider `Cc1ccc(-c2cc(N)on2)cc1`, for which the inhibition is -5.1% (inactive).

Regarding `Cc1ccc(S(=O)(=O)NCc2csc(C)n2)c(C)c1`, the inhibition is -9% (inactive).

As for `COc1ccc(Cl)cc1NC(=O)[C@@H]1CCCN1C(=O)c1cccs1`, the inhibition was -14.3% (inactive).

Consider `Cc1[nH]n(-c2cccc(Cl)c2)c(=O)c1-c1ccc(Cl)cc1`, for which the inhibition was 94.7% (active).

Turning to `Cc1ccc(S(=O)(=O)Nc2nc3ccccc3nc2N2CCc3ccccc3C2)cc1`, the inhibition was 71.6% (inactive).

Turning to `CCCCCCc1cc2cc(-c3nnc(-c4ccccc4)o3)c(=O)oc2cc1O`, the inhibition was 94% (active).

In the case of `CSCC[C@H](NC(=O)OC(C)(C)C)C(=O)N/N=C/c1cc2ccc(C)cc2nc1Cl`, the inhibition is 23.4% (inactive).

With `CCOc1cccc(C(=O)Nc2cccnc2)c1`, the inhibition was -2.2% (inactive).

Consider `CCCC/C(C)=N/NC(=O)NC1CCCCC1`, for which the inhibition was 5.3% (inactive).

As to `CC(=O)N1C(C)c2ccccc2C(C)(C)CC12CCCCC2` (stereo unspecified), the inhibition was -35.8% (inactive).

In the case of `CCOc1cc(CNCc2ccccn2)ccc1OCC(=O)NC(C)(C)C`, the inhibition was 7.5% (inactive).

As for `Cc1cc([N+](=O)[O-])ccc1NC(=O)C1CCCO1` (stereo unspecified), the inhibition is 24.2% (inactive).

Take `O=C(Cc1coc2ccc3ccccc3c12)NCc1cccs1`: the inhibition was -3.3% (inactive).

With `Cc1cc(N2CCN(S(=O)(=O)c3ccc(C)c(C)c3)CC2)c2ccccc2n1`, the inhibition was 41.1% (inactive).

As to `CCc1c(C)sc(NC(=O)/C=C/c2ccc3c(c2)OCO3)c1C(=O)OC`, the inhibition was -6.4% (inactive).

Consider `CC(C)CNC(=O)COC(=O)c1ccccc1OCC(=O)Nc1ccc(Br)cc1`, for which the inhibition is 7.6% (inactive).

On to `Cc1nnc(NC(=O)Nc2ccc(Cl)c(Cl)c2)s1`, for which the inhibition was 37% (inactive).

In the case of `CCOC(=O)c1cnc2ccc(F)cc2c1Nc1ccc2c(c1)OCCO2`, the inhibition is 2.6% (inactive).

For `Cc1c(NS(=O)(=O)c2ccc(NC3CCCC3)c([N+](=O)[O-])c2)c(=O)n(-c2ccccc2)n1C`, the inhibition is 1% (inactive).

In the case of `COC(=O)c1ccc(C(=O)OC)c(NC(=S)N2CCN(c3cc(Cl)ccc3C)CC2)c1`, the inhibition was 5.6% (inactive).

For the compound `COc1ccc(Br)cc1CN(C)CC(=O)Nc1cc([N+](=O)[O-])ccc1OC`, the inhibition is 33.8% (inactive).

Take `Nc1nc(CC(=O)CSc2ccc(Cl)cc2)nc(Nc2ccc(F)cc2)n1`: the inhibition is -3.1% (inactive).

`COc1ccc(NC(=O)c2ccc(OC)cc2)cc1`: the inhibition was -5.7% (inactive).

In the case of `CCCCc1ccc(NC(=S)N2CCCC(CO)C2)cc1` (stereo unspecified), the inhibition was -5.8% (inactive).

As to `Cc1ccc(S(=O)(=O)Nc2ccc3ncccc3c2)cc1`, the inhibition was 75.1% (active).

As for `CN(C(=O)c1c(Cl)cnn1C)C12CC3CC(CC(C3)C1)C2`, the inhibition is -23% (inactive).

Regarding `Cc1cc2oc(=O)cc(CN3CCN(S(=O)(=O)c4cccs4)CC3)c2cc1C(C)C`, the inhibition was 22.2% (inactive).

Regarding `CC(=C/c1ccccc1)/C=N/NC(=O)c1cc(C)oc1C`, the inhibition is 4.2% (inactive).

Turning to `CCOc1ccc(/C=N/OCC(=O)NCc2cccs2)cc1`, the inhibition was 9% (inactive).

Take `O=C(OCc1ccc(Br)cc1)c1cccc(-c2nnc(-c3ccccc3)o2)c1`: the inhibition is 6.5% (inactive).

Consider `Cc1[nH]n(-c2cccc(Cl)c2)c(=O)c1/C=N/n1c(C)nc2ccccc2c1=O`, for which the inhibition is 16.1% (inactive).

As to `CCOC(=O)c1cc(NC(=O)c2cccnc2)cc(C(=O)OCC)c1`, the inhibition is -52.6% (inactive).

For `COCCOCCn1cnc2ccccc21`, the inhibition is 2.3% (inactive).

In the case of `CN(C)S(=O)(=O)c1cccc(NC(=S)N/N=C/C(=O)c2ccccc2)c1`, the inhibition was 14% (inactive).

On to `O=C1NC(c2ccc(-c3ccccc3[N+](=O)[O-])o2)C(C(=O)c2ccc(Cl)cc2)C(O)(C(F)(F)F)N1` (stereo unspecified), for which the inhibition was 13.3% (inactive).

For the compound `CCOC(=O)CSC1=C(C#N)C(c2ccco2)C(C(=O)OCc2ccccc2)=C(C)N1` (stereo unspecified), the inhibition is 34.5% (inactive).

As to `Cc1ccc(NC(=S)N2CCN(c3ncccn3)CC2)cc1C`, the inhibition is -4.4% (inactive).

For `OCC(CO)(CO)NCc1ccc(-c2ccccc2)cc1`, the inhibition was 3.8% (inactive).

For the compound `COc1ccc(/C=C2/C(=O)OCc3cc(OC)c(OC)cc32)c(OC)c1`, the inhibition is 0.8% (inactive).

As to `Cc1ccc(-n2ncc3c(N4CCN(c5ccc(F)cc5)CC4)ncnc32)c(C)c1`, the inhibition was 39.7% (inactive).

For `COc1ccc(C2Nc3ccccc3C(=O)N2c2ccc(F)cc2)cc1Cn1nnc2ccccc21` (stereo unspecified), the inhibition was 12.2% (inactive).

Take `CCCOc1cc(C)c(S(=O)(=O)n2nnc3ccccc32)cc1C`: the inhibition is 2.3% (inactive).

For the compound `Cc1ccc(-n2nc3cc(Cl)c(NC(=O)c4ccco4)cc3n2)cc1`, the inhibition is 3.9% (inactive).

Take `COC(=O)N/N=C/c1ccc(-c2ccc(Cl)c(Cl)c2)o1`: the inhibition is 9.8% (inactive).

On to `O=C(CSc1ccc2nnc(-c3ccccc3)n2n1)N1CCCc2ccccc21`, for which the inhibition was 29.7% (inactive).

On to `Cc1ccc(CSCC(N)C(=O)O)cc1` (stereo unspecified), for which the inhibition is -2% (inactive).

As to `Cc1nc(CNS(=O)(=O)c2ccc(Oc3ccccc3)cc2)cs1`, the inhibition was 91.7% (active).

As for `O=C(NNC(=S)Nc1ccc(Br)cc1Cl)c1ccco1`, the inhibition is 89.9% (active).

In the case of `CCCc1ccc(-c2c(C)sc(NC(=O)c3ccnn3C)c2C#N)cc1`, the inhibition is 62.4% (active).

With `Cc1nc(NC(=O)c2cccc(Cl)c2)sc1-c1csc(Nc2cccc(Cl)c2)n1`, the inhibition was -4% (inactive).

For the compound `CCc1nnc(NC(=O)C2CC(=O)N(c3ccc4c(c3)OCCO4)C2)s1` (stereo unspecified), the inhibition was 12.3% (inactive).

Turning to `O=S(=O)(Nc1ccc(Oc2ncccn2)c(Cl)c1)c1ccc(F)cc1`, the inhibition was -21.1% (inactive).

Turning to `CCCCn1c(=O)c(CCC(=O)OCC(=O)Nc2ccc(C)c(Cl)c2)nc2ccccc21`, the inhibition is 6.4% (inactive).

As for `Cc1nc(CNS(=O)(=O)c2cccnc2)cs1`, the inhibition was -2.1% (inactive).

For the compound `COc1ccc2nc(SCc3ccccc3)nc(C)c2c1`, the inhibition is 1.5% (inactive).

On to `C/C(=N\NC(=O)c1cc2c(s1)CCC(C)C2)c1cccnc1` (stereo unspecified), for which the inhibition was 1.2% (inactive).

Turning to `CC(C)COP(=O)(c1ccc(N(C)C)cc1)C(Nc1ccccc1)c1cccnc1` (stereo unspecified), the inhibition is -5.3% (inactive).

For `CCOC(=O)c1cc2ccccc2nc1C`, the inhibition is -6.1% (inactive).

Consider `CCn1c2ccccc2c2cc(NC(=O)COC(=O)c3ccccc3Br)ccc21`, for which the inhibition is 2.2% (inactive).

In the case of `Cc1c(C(=O)OC(C)C)sc(NC(=O)c2cccnc2)c1C#N`, the inhibition was 86% (active).

Consider `COc1ccccc1N=Cc1c(O)c2ccccc2oc1=O`, for which the inhibition is 6% (inactive).

As for `CCCCCC(=O)Nc1ccc2oc(-c3ccncc3)nc2c1`, the inhibition was -1.9% (inactive).

Regarding `CCOC(=O)c1c(NC(=O)C2CCN(S(=O)(=O)c3ccc(Cl)cc3)CC2)sc2c1CCCC2`, the inhibition is -25.4% (inactive).

Take `FC(F)Oc1ccccc1NC(=S)Nc1cccc(Cl)c1Cl`: the inhibition is 64.3% (inactive).

As to `Cc1ccc(Nc2nc(-c3sc(NC(=O)c4ccccc4)nc3C)cs2)cc1`, the inhibition was 16.8% (inactive).

Consider `Fc1ccc2[nH]c3c(N4CCN(Cc5ccc6c(c5)OCO6)CC4)ncnc3c2c1`, for which the inhibition is 103% (active).

In the case of `Cc1ccc(/C=N/NC(=O)CNC(=O)COc2ccccc2)o1`, the inhibition was -10.5% (inactive).

For `Cc1c(Br)c([N+](=O)[O-])nn1CC(=O)Nc1sc2c(c1C(=O)OC(C)C)CCC(C)C2` (stereo unspecified), the inhibition was -9.3% (inactive).

With `CCN(C(=O)COC(=O)c1c(NC(C)=O)sc(C)c1C)C1CCS(=O)(=O)C1` (stereo unspecified), the inhibition is 25.9% (inactive).

As for `COC(=O)c1ccc(NC(=O)CSc2nncc3ccc(OC)c(OC)c23)cc1`, the inhibition is -5.7% (inactive).

`COc1ccc(NC(=O)CC2C(=O)OCC3CCCCN32)cc1Cl` (stereo unspecified): the inhibition is -8.3% (inactive).

`COC(=O)c1c(C)oc2ccc(N(C(=O)Oc3ccccc3)S(=O)(=O)c3ccccc3)cc12`: the inhibition was 2.5% (inactive).

With `O=C(CSc1ccc(C(F)(F)F)cc1[N+](=O)[O-])NCCOc1ccccc1`, the inhibition is -6% (inactive).

Consider `CCOCCCNC(=O)C(=O)NCCCOCC`, for which the inhibition is -3% (inactive).

In the case of `Cc1cc(C)c(NC(=O)c2oc3ccccc3c2COc2ccccc2)c(C)c1`, the inhibition was -5.4% (inactive).

In the case of `Cc1nc(C)c(-c2csc(NCCc3ccccc3)n2)s1`, the inhibition is 89.8% (active).

In the case of `CCCN1CNC(=S)N(CCc2ccccc2)C1`, the inhibition was -28.3% (inactive).

With `OC(COCC1COc2ccccc2O1)CN1CCN(c2ccc(F)cc2)CC1` (stereo unspecified), the inhibition is -1.1% (inactive).

As for `CC(Sc1nc2cc(Cl)ccc2s1)C(=O)Nc1ccc2c(c1)OCO2` (stereo unspecified), the inhibition is 82.9% (inactive).

With `Fc1ccc2[nH]c3c(N4CCSCC4)ncnc3c2c1`, the inhibition is 81.7% (active).

As to `Cc1c(Cl)cccc1NC(=O)CC1SC(=NCC2CCCO2)NC1=O` (stereo unspecified), the inhibition was 12.8% (inactive).

In the case of `O=C(COC(=O)c1ccc(Cl)nc1)NCc1ccc2c(c1)OCO2`, the inhibition was 4.3% (inactive).

`COc1ccc(OC)c(/C=C/C(=O)OCC(=O)Nc2ccc3c(c2)OCCO3)c1`: the inhibition was 24.4% (inactive).

As for `Cc1ccc(-c2nn(-c3ccccc3)cc2C(=O)Nc2cccc(S(=O)(=O)N3CCOCC3)c2)cc1`, the inhibition was -5.6% (inactive).

With `COCCn1c(=NC(=O)c2ccccc2[N+](=O)[O-])sc2cc(S(C)(=O)=O)ccc21`, the inhibition is 25.4% (inactive).

Regarding `COc1ccc(CCNc2cc(C)nc3c(-c4ccc(Cl)cc4)c(C)nn23)cc1OC`, the inhibition was 2.7% (inactive).

On to `CN(Cc1cccs1)C(=O)Cc1c[nH]c2ccccc12`, for which the inhibition was -17.9% (inactive).

A word on the inhibition: it is the relative decrease from the control value, in per cent.
